# HT1080-NT tox = kills 2HG-producing HT-1080-NT fibrosarcoma cells; 360,000 compounds, 1.6% hits; HT-1080-NT fibrosarcoma viability, CellTiter-Glo ATP luminescence, 48 h; Potency, µM (series often up to 46.1 µM), for inactives: at the top dose activity, negative = less viability, actives largely listed as cytotoxic; AID 686970;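 also: NT is the 2HG producing partner of a matched IDH1 knockdown line; potency is read from the fitted curve at half-maximal effect; 0% = DMSO-treated cells and -100% = media-only wells without cells; nearly all actives have a fitted effect of over 55% in size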
#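 Compounds were tested in concentration-response format on HT-1080-NT cells for 48 hours at 37 degrees C. Cell viability came from CellTiter-Glo luminescence; curves were classified by r2, response magnitude and activity.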
# TDP1 cell noCPT = qHTS for Inhibitors of human tyrosyl-DNA phosphodiesterase 1 (TDP1): qHTS in cells in absence of CPT; DT40 Tdp1-/- hTDP1 cells, no CPT, ATP luminescence, 48 h; 420,000 compounds, 15% hits; AID 686978, 2013; Potency, µM (titrated, usually from 46.2 µM), for inactives: top-dose activity change, negative = growth inhibition, usual class: inhibitors; also: potency is read from the fitted curve at half-maximal effect; nearly all actives have a fitted effect of over 55% in size
#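 Cells were dispensed at 400 per well, compounds added by pin tool, plates incubated ≥48 hr at 37 °C, then CellTiter-Glo added for 30 min at room temperature before luminescence reading. Line: DT40 Tdp1-/- complemented with hTDP1; camptothecin omitted.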
# IL1B secr inh = inflammasome signaling inhibition, IL-1 beta readout. THP-1 LPS/ATP IL-1B secretion, AlphaLISA, 16 h; active compounds read low. activity change, % at 57.5 µM. 360,000 compounds, 4.7% hits; in the data active = activity change below about -50%; inconclusive = mostly about -30% to -49%
#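 Secreted IL-1B measured by AlphaLISA bead assay after 16 h compound exposure of THP-1 cells; compounds (final up to 57.5 uM) added 1 h before LPS (250 ng/mL) and ATP (1.25 mM) stimulation; lower signal means less secretion.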
# 12-LOX inh = inhibitors of human 12S-lipoxygenase ALOX12; Potency, µM (doses to about 108 µM), inactives show at the top dose activity change, negative = inhibition, hits mostly inhibitors; AID 1671190; P18054; purified 12hLO, xylenol orange hydroperoxide absorbance; 580,000 compounds, 1.1% hits; also: potency is read from the fitted curve at half-maximal effect
# Target sequence (P18054 whole entry, looked up): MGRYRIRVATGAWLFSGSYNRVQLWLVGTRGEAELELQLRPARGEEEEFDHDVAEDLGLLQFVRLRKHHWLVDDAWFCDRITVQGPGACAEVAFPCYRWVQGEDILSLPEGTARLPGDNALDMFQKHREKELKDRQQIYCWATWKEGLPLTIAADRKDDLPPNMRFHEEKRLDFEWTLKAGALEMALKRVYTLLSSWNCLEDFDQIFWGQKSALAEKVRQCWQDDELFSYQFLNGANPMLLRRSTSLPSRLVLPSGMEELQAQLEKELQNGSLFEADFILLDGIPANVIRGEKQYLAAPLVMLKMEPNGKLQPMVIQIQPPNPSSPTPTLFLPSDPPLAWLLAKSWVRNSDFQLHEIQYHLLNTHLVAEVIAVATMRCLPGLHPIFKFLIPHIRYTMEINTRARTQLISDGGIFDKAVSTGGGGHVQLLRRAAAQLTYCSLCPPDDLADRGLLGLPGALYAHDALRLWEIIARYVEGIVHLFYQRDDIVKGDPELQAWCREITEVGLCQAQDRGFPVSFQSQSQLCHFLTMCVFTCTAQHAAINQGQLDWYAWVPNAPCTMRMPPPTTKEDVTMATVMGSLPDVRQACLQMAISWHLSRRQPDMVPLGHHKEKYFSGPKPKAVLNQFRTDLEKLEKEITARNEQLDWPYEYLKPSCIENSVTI
#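 Purified human 12hLO (150 nM final) in 25 mM Hepes, 0.01% Triton X-100, pH 7.0 was preincubated 15 min at room temperature with compound. Then 40 uM arachidonic acid was added, 30 min. Hydroperoxide was read by Fe-XO absorbance ratio 573/405 nm.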
# HT1080 IDH1KD tx = kills HT-1080 cells with IDH1 knockdown | AID 686971 | Potency, µM (doses to about 46.1 µM), for inactives: at the highest dose activity, negative = toxicity, hits mostly cytotoxic | HT-1080 IDH1 knockdown viability, ATP luminescence, 48 h | 360,000 compounds, 2% hits;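 also: potency is read from the fitted curve at half-maximal effect; 0% = DMSO wells and -100% = cell-free medium wells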
#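 Assay cells: HT-1080 with IDH1 knockdown, 750 per well, RPMI/5% FBS. Exposure: 48 h at 37 °C following 2 h pre-incubation. Read: CellTiter-Glo luminescence; fitted concentration-response, curve class assigned.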
# DT40 TDP1 CPT = DT40-hTDP1 cell growth loss with CPT | Potency, µM (titrated, usually from 46.2 µM), without a hit: top-dose activity change, negative = growth inhibition, actives largely listed as inhibitors | chicken DT40 Tdp1-/-;hTDP1 cells + 20 nM CPT, ATP luminescence, 48 h | 420,000 compounds, 12% hits; also: potency is read from the fitted curve at half-maximal effect; nearly all actives have a fitted effect of over 55% in size
#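 Chicken DT40 Tdp1-/- cells complemented with human TDP1, 400 cells/well, exposed to compounds plus 20 nM camptothecin for at least 48 h at 37 C; viability read as ATP content by CellTiter-Glo luminescence.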
# * hit, by the source's call; i = inactive; ? = inconclusive; nt = not tested or not shown; [ ] = dose if it differs, or a comment. Only a selection was taken, and hits are over-represented in it overall. Unless noted, calls follow the shape of the dose curve; as a rule, active = well fitted curve in the direction sought with a large enough effect; inconclusive = small, poorly fitted or top-dose-only effect, or another doubt; inactive = no such curve, though single readings can be large; an effect the other way counts as inactive or inconclusive. Unless noted, % is scaled to controls: 0 for no effect and ±100 for the full control effect.
SMILES,HT1080-NT tox,TDP1 cell noCPT,IL1B secr inh,12-LOX inh,HT1080 IDH1KD tx,DT40 TDP1 CPT
COC(=O)C1=C(COc2ccc(C=O)cc2OC)NC(=O)NC1c1cc(C)ccc1C (configuration not stated),5%,15µM*,20,-7%,11%,?
Cc1cc(C)nc(SC(C(=O)O)c2ccccc2)n1 (configuration not stated),17%,-7%,12,-1%,3%,2%
COc1cccc(CNC(=O)CCCn2nc(C)c3sc4ccccc4c3c2=O)c1,nt,?,nt,0%,nt,16µM*
N#CC(C#N)=Cc1cc2ccccc2nc1N1CCCCC1,-7%,21µM*,-104*,-20%,-4%,21µM*
COc1ccc(-c2csc3nc(-c4ccc(F)cc4)oc(=O)c23)cc1,nt,-23%,nt,-12%,nt,4%
COc1ccc(-c2noc([C@@H]3CCCN3C(=O)c3ccc(OC)c(F)c3)n2)cc1,nt,nt,nt,44%,nt,nt
COc1ccc(-c2nc3ccc(C)cn3c2CC(C)(C)C)cc1OC,-15%,21µM*,-12,-30%,?,18µM*
c1ccc(-c2cnc(Nc3ccc4c(c3)OCCO4)c3c2CCO3)cc1,nt,nt,nt,4%[176 µM],nt,nt
O=C(NCc1cccc(F)c1)c1cccc2c1C(=O)c1ccc(N3CCC(Cc4ccccc4)CC3)cc1S2(=O)=O,27%,?,-4,nt,0%,-10%
CC(CO)(CO)NC(=O)COc1cc(O)c2c(=O)cc(-c3ccccc3)oc2c1,nt,nt,nt,-14%,nt,nt
COc1ccccc1NC(=O)c1cnc(SCC(=O)NCCc2ccccc2)n(C)c1=O,4%,10µM*,10,?,2%,16µM*
COc1ccc(-c2noc(-c3cccn3CC(=O)Nc3ccc(C)cc3C)n2)cc1F,nt,nt,nt,-11%,nt,nt
COc1cccc(C(=O)NC2CCCN(c3cc(-c4ccc(F)cc4)[nH]n3)C2)c1 (configuration not stated),nt,nt,nt,17%,nt,nt
COc1ccc2[nH]cc(CCNC(=O)c3ccc(N4CC5CC(C4)[C@H]4CCCC(=O)N4C5)nc3)c2c1 (some centres not stated),nt,nt,nt,25%,nt,nt
S=C1Nc2ccccc2Sc2ccc(Cl)cc21,1%,?,10,-28%,-26%,?
O=C(Cc1ccc(S(=O)(=O)N2CCOCC2)s1)N(Cc1ccccc1)c1ccccc1,4%,21µM*,-7,-8%,5%,?
CCc1nc(-c2c3n(c(=O)n(CC(=O)Nc4cc(C)ccc4OC)c2=O)CCCC3)no1,nt,nt,nt,41%,nt,nt
Cc1ccccc1C(=O)N1CCN(c2ccc(NC(=O)c3ccco3)cc2)CC1,2%,?,nt,17%,1%,-15%
O=C1CCC2(CNC(=O)c3ccco3)CCCC=C2N1 (configuration not stated),nt,nt,nt,-4%,nt,nt
CC(=O)Nc1ccc(N(CC(O)Cn2c3ccccc3c3ccccc32)S(=O)(=O)c2ccc(C)cc2)cc1 (configuration not stated),?,?,-55*,?,?,?
COc1cc(CNCc2cc(OC)c(OC)c(OC)c2)cc(OC)c1,0%,23µM*,2,?,0%,13µM*
O=C(COC(=O)C1CC2CCCC(C1)C2=O)Nc1ccc(C(F)(F)F)cc1[N+](=O)[O-] (configuration not stated),nt,nt,nt,-1%,nt,nt
CCOc1ccccc1C(=O)N1CCN(C(c2ccccc2)c2ccccc2)CC1,0%,?,-83*,-14%,0%,?
CCOC(=O)c1ccc(-n2c(CCC(=O)O)ccc2-c2cccs2)cc1,-11%,?,-70*,-28%,?,-19%
COc1ccc(N2CCN(C(c3cccs3)C(C)NC(=O)c3ccco3)CC2)cc1 (configuration not stated),-4%,?,-19,-7%,-24%,?
SMILES,HT1080-NT tox,TDP1 cell noCPT,IL1B secr inh,12-LOX inh,HT1080 IDH1KD tx,DT40 TDP1 CPT
CCCN1CCC(NC(=S)Nc2cccc(Cl)c2Cl)CC1,-18%,?,12,-9%,-7%,18µM*
CNc1c(Br)cc(/C=C2\C=Cc3ccccc32)cc1Br,nt,?,nt,nt,nt,-9%
O=S(=O)(NC(c1ccccc1)c1ccccc1)c1cccc2nsnc12,nt,nt,nt,11µM*,nt,nt
Cc1ccc(S(=O)(=O)N2CCN(C(=O)Cc3c(C)nn(C)c3C)CC2)cc1,nt,nt,nt,27%,nt,nt
CC(C)n1c(SCC(=O)N2CCN(c3ccccc3)CC2)nnc1-c1ccco1,nt,nt,nt,-5%,nt,nt
N#C/C(=C(/O)COC(=O)c1ccc2c(c1)OCCO2)c1nc2ccccc2[nH]1,7%,-1%,-66*,-21%,5%,-4%
CN(Cc1ccccc1)S(=O)(=O)c1ccc(Cl)c(C(=O)NCCCN2CCCC2=O)c1,5%,16µM*,24,2%,-5%,?
Clc1ccc2nc(-c3cccc(Br)c3)cn2c1,nt,nt,nt,13µM*,nt,nt
c1coc(-c2nc3ccccc3nc2-c2ccco2)c1,-20%,?,?,50µM*,?,18µM*
COc1ccccc1N(CC(=O)Nc1ccc(S(=O)(=O)N2CCCCC2)cc1)S(C)(=O)=O,-7%,18µM*,-3,-6%,-11%,?
COCCN1CCCCCC(O)c2cc(C(=O)NCc3ccc(N4CCC(C)CC4)cc3)ccc21 (configuration not stated),nt,nt,nt,11%,nt,nt
O=C1CC(N(O)C2CC(=O)N(Cc3ccccc3)C2=O)C(=O)N1Cc1ccccc1 (configuration not stated),0%,10µM*,4,-3%,-2%,21µM*
NC(=S)N/N=C/c1cc([N+](=O)[O-])ccc1OCCOc1ccccc1,-2%,-30%,14,0%,-1%,-16%
CN1CC(=O)N/C1=N/C(=O)Nc1cccc(Cl)c1,nt,0%,nt,-2%[22.9 µM],nt,-2%
O=c1[nH]c2cc3c(cc2cc1CN(CCc1ccccc1)C(=S)NCCCN1CCOCC1)OCCO3,10%,21µM*,-11,1%,10%,?
Cc1nn(C)c(=O)n1-c1ccccc1,17%,-7%,-5,32%,13%,14%

# Compound activity: PubChem, National Center for Advancing Translational Sciences (NCATS)
